Source: PubChem BioAssay AID1159580 (chemical genetic matrix, 2015)
Values joined by “and” are separate entries in the source; they are usually repeats but may differ in a detail not shown here. Equal entries are not always repeated. Hit rate of the full screen: of about 5,500 compounds, about 2,000 (36%) were called active. Roughly 18% stayed inconclusive and do not appear here. Rule as the data show it: active = normalized growth mostly below about 0.91 (no sharp cut-off); inconclusive = no clear call, values can overlap the other calls; inactive = mostly above about 0.92. The list shows a part of the results.

Test: chemical genetic growth profiling, strain panel (AID 1159580);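 also: tested at 20 µM; growth read once vehicle control cultures reached saturation at 30 °C; 1 = growth at the plate median or of vehicle wells; lower values mean less growth of the strain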
Settings: S. cerevisiae deletion strains, growth OD

Measured: normalized growth

CC(C)CCCC(C)[C@H]1CCC2C3CC=C4CC(=O)CC[C@]4(C)C3CC[C@@]21C (some centres not stated)
inactive: locus YAL021C, strain ccr4, stronger effect = lower value 0.976 | locus YAL026C, strain drs2, stronger effect = lower value 0.985 | locus YAL030W, strain snc1, stronger effect = lower value 0.989 | locus YBL061C, strain skt5, stronger effect = lower value 1 | locus YBR009C, strain hhf1, stronger effect = lower value 1.04 | locus YBR021W, strain FUR4, stronger effect = lower value 0.962 | locus YBR023C, strain chs3, stronger effect = lower value 0.988 | locus YBR171W, strain sec66, stronger effect = lower value 0.992 | locus YBR229C, strain ROT2, stronger effect = lower value 0.961 | locus YBR231C, strain swc5, stronger effect = lower value 1.01 | locus YBR279W, strain paf1, stronger effect = lower value 1 | locus YCL011C, strain gbp2, stronger effect = lower value 0.986 | locus YCL016C, strain dcc1, stronger effect = lower value 1 | locus YCL029C, strain bik1, stronger effect = lower value 0.999 | locus YCL061C, strain MRC1, stronger effect = lower value 0.99 | locus YCL069W, strain vba3, stronger effect = lower value 0.994 | locus YCR088W, strain abp1, stronger effect = lower value 0.99 | locus YDL005C, strain med2, stronger effect = lower value 0.99 | locus YDL035C, strain GPR1, stronger effect = lower value 0.953 | locus YDL040C, strain nat1, stronger effect = lower value 0.975 | locus YDL074C, strain BRE1, stronger effect = lower value 0.937 | locus YDL101C, strain DUN1, stronger effect = lower value 0.971 | locus YDL185W, strain tfp1, stronger effect = lower value 0.982 | locus YDL192W, strain arf1, stronger effect = lower value 0.932 | locus YDR001C, strain nth1, stronger effect = lower value 0.99 | locus YDR069C, strain doa4, stronger effect = lower value 1 | locus YDR101C, strain arx1, stronger effect = lower value 1.03 | locus YDR137W, strain rgp1, stronger effect = lower value 0.895 | locus YDR150W, strain NUM1, stronger effect = lower value 0.978 | locus YDR159W, strain sac3, stronger effect = lower value 0.999 | locus YDR162C, strain NBP2, stronger effect = lower value 0.939 | locus YDR195W, strain ref2 1.03 | locus YDR297W, strain sur2, stronger effect = lower value 0.994 | locus YDR318W, strain mcm21, stronger effect = lower value 0.922 | locus YDR334W, strain swr1, stronger effect = lower value 0.968 | locus YDR335W, strain msn5, stronger effect = lower value 0.984 | locus YDR388W, stronger effect = lower value 0.964 | locus YDR392W, strain spt3, stronger effect = lower value 0.932 | locus YDR502C, strain sam2, stronger effect = lower value 0.947 | locus YEL003W, strain gim4, stronger effect = lower value 0.987 | locus YEL037C, strain rad23, stronger effect = lower value 0.986 | locus YEL061C, strain CIN8 (second series), stronger effect = lower value 0.991 | locus YEL061C, strain CIN8, stronger effect = lower value 0.988 | locus YER015W, strain faa2, stronger effect = lower value 0.992 | locus YER016W, strain bim1, stronger effect = lower value 0.987 | locus YER110C, stronger effect = lower value 0.98 | locus YER111C, strain swi4, stronger effect = lower value 0.997 | locus YER155C, strain BEM2 (second series), stronger effect = lower value 1.01 | locus YER155C, strain BEM2, stronger effect = lower value 1.01 | locus YER167W, strain BCK2, stronger effect = lower value 0.993 | locus YFR010W, strain ubp6, stronger effect = lower value 0.991 | locus YGL078C, strain dbp3, stronger effect = lower value 0.98 | locus YGL086W, strain mad1, stronger effect = lower value 0.997 | locus YGL167C, strain pmr1, stronger effect = lower value 0.996 | locus YGL173C, strain kem1, stronger effect = lower value 0.995 | locus YGL227W, strain vid30, stronger effect = lower value 0.995 | locus YGL240W, strain doc1, stronger effect = lower value 1.04 | locus YGL248W, strain PDE1, stronger effect = lower value 0.922 | locus YGL253W, strain hxk2, stronger effect = lower value 0.976 | locus YGR135W, strain pre9, stronger effect = lower value 0.942 | locus YGR252W, strain gcn5, stronger effect = lower value 0.839 | locus YHR013C, strain ard1, stronger effect = lower value 0.989 | locus YHR027C, strain rpn1, stronger effect = lower value 0.987 | locus YHR030C, strain SLT2, stronger effect = lower value 1 and 1.02 | locus YHR079C, strain IRE1 (second series), stronger effect = lower value 0.992 | locus YHR079C, strain IRE1, stronger effect = lower value 0.997 | locus YHR094C, strain hxt1, stronger effect = lower value 0.986 | locus YHR129C, strain ARP1, stronger effect = lower value 0.974 | locus YHR142W, strain chs7, stronger effect = lower value 0.903 | locus YHR200W, strain rpn10, stronger effect = lower value 0.958 | locus YIL066C, strain RNR3, stronger effect = lower value 0.952 | locus YIL073C, strain SPO22, stronger effect = lower value 0.936 | locus YIL125W, strain kgd1, stronger effect = lower value 0.987 | locus YIR030C, strain dcg1, stronger effect = lower value 0.979 | locus YJL092W, strain hpr5, stronger effect = lower value 0.978 | locus YJL095W, strain BCK1 (second series), stronger effect = lower value 0.989 | locus YJL095W, strain BCK1, stronger effect = lower value 0.83 and 1 | locus YJL115W, strain asf1, stronger effect = lower value 0.974 | locus YJL129C, strain trk1, stronger effect = lower value 0.935 | locus YJL134W, strain LCB3, stronger effect = lower value 0.982 | locus YJL154C, strain vps35, stronger effect = lower value 0.993 | locus YJL164C, strain tpk1, stronger effect = lower value 0.95 | locus YJL166W, strain qcr8, stronger effect = lower value 0.986 | locus YJL168C, strain set2, stronger effect = lower value 0.996 | locus YJL187C, strain SWE1 (second series), stronger effect = lower value 0.968 | locus YJL187C, strain SWE1, stronger effect = lower value 1 | locus YJR043C, strain POL32, stronger effect = lower value 0.958
